# According to PubChem BioAssay (NCATS):
# Records with an inconclusive call do not appear. A number with no mark means an inactive call. Calls of active or inactive are those of the source. Calls follow the shape of the dose curve; as a rule, active = well fitted curve in the direction sought with a large enough effect; inconclusive = small, poorly fitted or top-dose-only effect, or another doubt; inactive = no such curve, though single readings can be large; an effect the other way counts as inactive or inconclusive.
# What was measured:
# [1] = Quantitative High-Throughput drug screen in 47 multiple myeloma cell lines against the NCATS MIPE library collection: NCIH929_DSMZ cell viability assay (AID 1918978); also: nearly all actives have a fitted effect of over 35% in size
# Outline: (§1)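 MIPE 4.0 approved/investigational drugs; 500 cells/well; 48 h 37 °C humidified 5% CO2; CTG luminescence readout; DMSO = 100%, media = 0% viability.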
# [2] = Quantitative High-Throughput drug screen in 47 multiple myeloma cell lines against the NCATS MIPE library collection: OCIMY1_PLB cell viability assay (AID 1918979); also: nearly all actives have a fitted effect of over 35% in size;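 as to viability: 100% = DMSO-only wells and 0% = cell-free media-only wells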
# Outline: as §1
# [3] = Quantitative High-Throughput drug screen in 47 multiple myeloma cell lines against the NCATS MIPE library collection: MM1S_ATCC cell viability assay (AID 1918980); also: nearly all actives have a fitted effect of over 45% in size
# Outline: as §1
# [4] = Quantitative High-Throughput drug screen in 47 multiple myeloma cell lines against the NCATS MIPE library collection: MM1R_ATCC cell viability assay (AID 1918981); also: nearly all actives have a fitted effect of over 35% in size
# Outline: as §1
# [5] = Quantitative High-Throughput drug screen in 47 multiple myeloma cell lines against the NCATS MIPE library collection: LP1_DSMZ cell viability assay (AID 1918982); also: nearly all actives have a fitted effect of over 35% in size
# Outline: as §1
# [6] = Quantitative High-Throughput drug screen in 47 multiple myeloma cell lines against the NCATS MIPE library collection: KMS28PE_JCRB cell viability assay (AID 1918983); also: nearly all actives have a fitted effect of over 35% in size
# Outline: as §1
# [7] = Quantitative High-Throughput drug screen in 47 multiple myeloma cell lines against the NCATS MIPE library collection: KMS34_JCRB cell viability assay (AID 1918985); also: nearly all actives have a fitted effect of over 40% in size
# Outline: as §1
# [8] = Quantitative High-Throughput drug screen in 47 multiple myeloma cell lines against the NCATS MIPE library collection: OCIMY7_PLB cell viability assay (AID 1918987); settings: OCI-MY7 myeloma viability, CellTiter-Glo ATP, 48 h; viability (% of DMSO): at 45.8 µM (top of the series); also: nearly all actives have a fitted effect of over 65% in size
# Outline: as §1
# [9] = Quantitative High-Throughput drug screen in 47 multiple myeloma cell lines against the NCATS MIPE library collection: OCIMY5_PLB cell viability assay (AID 1918988); also: nearly all actives have a fitted effect of over 65% in size
# Outline: as §1
# [10] = Quantitative High-Throughput drug screen in 47 multiple myeloma cell lines against the NCATS MIPE library collection: OPM1_PLB cell viability assay (AID 1918989); also: nearly all actives have a fitted effect of over 40% in size
# Outline: as §1
# [11] = Quantitative High-Throughput drug screen in 47 multiple myeloma cell lines against the NCATS MIPE library collection: SKMM1_PLB cell viability assay (AID 1919863); settings: SKMM1 myeloma viability, CellTiter-Glo ATP, 48 h; viability: active compounds read low; also: nearly all actives have a fitted effect of over 35% in size
# Outline: as §1
# [12] = Quantitative High-Throughput drug screen in 47 multiple myeloma cell lines against the NCATS MIPE library collection: U266_ATCC cell viability assay (AID 1919864); also: nearly all actives have a fitted effect of over 35% in size;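 as to viability (% of DMSO control): 0% = media-only wells without cells and 100% = DMSO-only wells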
# Outline: as §1
# [13] = Quantitative High-Throughput drug screen in 47 multiple myeloma cell lines against the NCATS MIPE library collection: XG6_PLB cell viability assay (AID 1919865); also: nearly all actives have a fitted effect of over 40% in size
# Outline: as §1
# [14] = Quantitative High-Throughput drug screen in 47 multiple myeloma cell lines against the NCATS MIPE library collection: XG1_PLB cell viability assay (AID 1919866); also: nearly all actives have a fitted effect of over 35% in size
# Outline: as §1
# [15] = Quantitative High-Throughput drug screen in 47 multiple myeloma cell lines against the NCATS MIPE library collection: VP6_DJ cell viability assay (AID 1919867); also: nearly all actives have a fitted effect of over 40% in size;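 as to viability (% of DMSO): 100% = DMSO-only wells and 0% = wells with media alone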
# Outline: as §1
# [16] = Quantitative High-Throughput drug screen in 47 multiple myeloma cell lines against the NCATS MIPE library collection: UTMC2_PLB cell viability assay (AID 1919868); settings: CellTiter-Glo ATP luminescence, 48 h; viability (% of DMSO control): at 45.8 µM (top of the series); also: nearly all actives have a fitted effect of over 55% in size;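 as to viability (% of DMSO control): 100% = DMSO-only wells and 0% = media-only wells without cells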
# Outline: as §1
# [17] = Quantitative High-Throughput drug screen in 47 multiple myeloma cell lines against the NCATS MIPE library collection: PE2_PLB cell viability assay (AID 1919869); also: nearly all actives have a fitted effect of over 35% in size
# Outline: as §1
# [18] = Quantitative High-Throughput drug screen in 47 multiple myeloma cell lines against the NCATS MIPE library collection: PCM6_Riken cell viability assay (AID 1919870); also: nearly all actives have a fitted effect of over 30% in size
# Outline: as §1
# [19] = Quantitative High-Throughput drug screen in 47 multiple myeloma cell lines against the NCATS MIPE library collection: RPMI8226_ATCC cell viability assay (AID 1919871); also: nearly all actives have a fitted effect of over 30% in size
# Outline: as §1
# [20] = Quantitative High-Throughput drug screen in 47 multiple myeloma cell lines against the NCATS MIPE library collection: L363_DSMZ cell viability assay (AID 1918984); also: nearly all actives have a fitted effect of over 40% in size
# Outline: as §1
# Potency is read from the fitted curve at half-maximal effect.
structure (smiles),measurement,setting,value
C=C1C(=O)[C@@]23C(CC[C@@H]1[C@H]2O)[C@@]12CO[C@]3(O)[C@@H](O)[C@@H]1C(C)(C)CC[C@@H]2O (stereo not given in full),Potency,[1],1.32 µM (active)
same,Potency,[2],7.43 µM (active)
same,Potency,[3],1.87 µM (active)
same,Potency,[4],1.48 µM (active)
same,Potency,[5],4.18 µM (active)
same,Potency,[6],3.72 µM (active)
same,Potency,[7],1.05 µM (active)
same,Potency,[8],0.296 µM (active)
same,Potency,[9],1.87 µM (active)
same,Potency,[10],3.72 µM (active)
same,Potency,[11],13.2 µM (active)
same,Potency,[12],8.33 µM (active)
same,Potency,[13],1.48 µM (active)
same,Potency,[14],2.96 µM (active)
same,Potency,[15],2.96 µM (active)
same,Potency,[16],8.33 µM (active)
same,Potency,[17],1.18 µM (active)
same,Potency,[18],1.66 µM (active)
same,Potency,[19],11.8 µM (active)
N#Cc1ccc(NC(=O)Nc2ccccc2Br)c2n[nH]nc12,Potency,[1],18.7 µM (active)
same,Potency,[2],inactive
same,Potency,[3],26.4 µM (active)
same,Potency,[4],inactive
same,Potency,[6],inactive
same,Potency,[20],13.2 µM (active)
same,Potency,[7],inactive
same,viability,[11],115%
same,Potency,[13],5.26 µM (active)
NS(=O)(=O)c1cccc2c1C(=O)c1cccc(O)c1C2=O,Potency,[1],0.264 µM (active)
same,Potency,[2],1.18 µM (active)
same,Potency,[3],10.5 µM (active)
same,Potency,[4],0.526 µM (active)
same,Potency,[5],0.743 µM (active)
same,Potency,[6],1.18 µM (active)
same,Potency,[20],0.166 µM (active)
same,Potency,[7],0.418 µM (active)
same,Potency,[8],0.118 µM (active)
same,Potency,[9],0.526 µM (active)
same,Potency,[11],0.372 µM (active)
same,Potency,[12],6.62 µM (active)
same,Potency,[13],0.372 µM (active)
same,Potency,[14],0.264 µM (active)
same,Potency,[15],0.662 µM (active)
same,Potency,[16],0.372 µM (active)
same,Potency,[17],0.187 µM (active)
same,Potency,[18],0.469 µM (active)
same,Potency,[19],0.833 µM (active)
CC(=O)Nc1ccc([C@H](C)C(=O)Nc2ncc(C(C)C)s2)cc1,Potency,[1],0.264 µM (active)
same,Potency,[2],5.9 µM (active)
same,Potency,[3],0.418 µM (active)
same,Potency,[4],0.743 µM (active)
same,Potency,[5],2.35 µM (active)
same,Potency,[6],7.43 µM (active)
same,Potency,[9],0.743 µM (active)
same,Potency,[10],5.26 µM (active)
same,Potency,[11],8.33 µM (active)
same,Potency,[12],4.69 µM (active)
same,Potency,[13],0.0935 µM (active)
same,Potency,[14],0.418 µM (active)
same,Potency,[15],1.66 µM (active)
same,Potency,[16],3.72 µM (active)
same,Potency,[17],2.35 µM (active)
same,Potency,[18],1.48 µM (active)
same,Potency,[19],2.64 µM (active)
COc1cc2ncnc(Nc3ccc(F)c(Cl)c3)c2cc1OCCCN1CCOCC1,Potency,[1],4.29 µM (active)
same,Potency,[2],48.1 µM (active)
same,Potency,[3],3.03 µM (active)
same,Potency,[4],21.5 µM (active)
same,Potency,[6],42.9 µM (active)
same,Potency,[20],8.55 µM (active)
same,Potency,[7],42.9 µM (active)
same,Potency,[8],1.08 µM (active)
same,Potency,[9],2.15 µM (active)
same,Potency,[10],4.29 µM (active)
same,Potency,[11],67.9 µM (active)
same,Potency,[12],30.3 µM (active)
same,Potency,[13],0.0762 µM (active)
same,Potency,[14],3.03 µM (active)
same,Potency,[15],6.79 µM (active)
same,Potency,[16],17.1 µM (active)
same,Potency,[17],13.6 µM (active)
same,Potency,[18],6.05 µM (active)
same,Potency,[19],42.9 µM (active)
CC(C)C(=O)Oc1ccc(CO)cc1[C@H](CCN(C(C)C)C(C)C)c1ccccc1,Potency,[1],inactive
same,Potency,[2],inactive
same,Potency,[3],inactive
same,Potency,[4],inactive
same,Potency,[5],inactive
same,Potency,[7],18.7 µM (active)
same,Potency,[14],inactive
same,Potency,[17],inactive
same,Potency,[18],inactive
O=c1ccn([C@@H]2O[C@H](CO)[C@H](O)[C@H]2O)c(=O)[nH]1,Potency,[1],7.43 µM (active)
same,Potency,[2],inactive
same,Potency,[3],23.5 µM (active)
same,Potency,[4],inactive
same,Potency,[5],14.8 µM (active)
same,Potency,[13],inactive
same,Potency,[14],inactive
same,Potency,[17],inactive
same,Potency,[18],inactive
O=c1[nH]cnc2c1ncn2[C@H]1CC[C@@H](CO)O1,Potency,[1],inactive
same,Potency,[2],inactive
same,Potency,[3],11.8 µM (active)
same,Potency,[4],inactive
same,Potency,[5],inactive
same,Potency,[20],inactive
same,Potency,[9],inactive
same,viability,[11],151%
same,Potency,[12],inactive
same,Potency,[13],inactive
same,Potency,[14],inactive
same,Potency,[17],inactive
same,Potency,[18],inactive
same,Potency,[19],inactive
NC(CO)(CO)CCc1ccc(Sc2cccc(OCc3ccccc3)c2)cc1Cl,Potency,[1],20.9 µM (active)
same,Potency,[2],26.4 µM (active)
same,Potency,[3],3.32 µM (active)
same,Potency,[4],10.5 µM (active)
same,Potency,[5],20.9 µM (active)
same,Potency,[20],10.5 µM (active)
same,Potency,[8],11.8 µM (active)
same,Potency,[9],20.9 µM (active)
same,Potency,[10],6.62 µM (active)
same,Potency,[11],26.4 µM (active)
same,Potency,[13],20.9 µM (active)
same,Potency,[14],16.6 µM (active)
same,Potency,[16],16.6 µM (active)
same,Potency,[17],13.2 µM (active)
same,Potency,[18],14.8 µM (active)
same,Potency,[19],23.5 µM (active)
Cn1c(N2CCCCS2(=O)=O)nc(C(=O)NCc2ccc(F)cc2)c(O)c1=O,Potency,[1],inactive
same,Potency,[2],inactive
same,Potency,[3],inactive
same,Potency,[4],inactive
same,Potency,[5],inactive
same,Potency,[6],inactive
same,Potency,[10],inactive
same,viability,[11],112%
same,Potency,[13],inactive
same,Potency,[14],inactive
same,Potency,[15],inactive
same,viability (% of DMSO control),[16],149% (active)
same,Potency,[17],inactive
same,Potency,[18],inactive
